Results published in PubChem BioAssay (NCATS).
Results filed as inconclusive are left out. The source made the active and inactive calls. Calls come from the whole dose curve; as a rule, active = well fitted inhibition curve with a large enough effect; inconclusive = small, poorly fitted or top-dose-only effect; inactive = flat fitted curve, though single readings scatter. Peptide text beside a SMILES is read from it.

Assays:
Assay in all cases: qHTS profiling for inhibitors of Plasmodium falciparum proliferation (AID 504749); note: nearly all actives have a fitted effect of over 60% in size
Settings in all cases: P. falciparum in erythrocytes, SYBR Green DNA, 72 h; series mostly up to 12.8 µM
AS120 = test system: AS120
Summary of the method: (§1)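 Readout was DNA-dye fluorescence from lysed cultures, ex 485/em 535 nm. Parasitized red cells had grown 72 h with compound; data scaled between 0.29 uM artemisinin and DMSO wells and corrected using vehicle-only plates.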

ATS189 = test system: ATS189
Summary of the method: as §1

CP185 = test system: CP185
Summary of the method: as §1

CP191 = test system: CP191
Summary of the method: as §1

CP192 = test system: CP192
Summary of the method: as §1

CP211 = test system: CP211
Summary of the method: as §1

CP262 = test system: CP262
Summary of the method: as §1

CP268 = test system: CP268
Summary of the method: as §1

CP269 = test system: CP269
Summary of the method: as §1

CP305 = test system: CP305
Summary of the method: as §1

CP315 = test system: CP315
Summary of the method: as §1

CP325 = test system: CP325
Summary of the method: as §1

CP329 = test system: CP329
Summary of the method: as §1

FAB9 = test system: FAB9
Summary of the method: as §1

GB4 = test system: GB4
Summary of the method: as §1

JCK = test system: JCK
Summary of the method: as §1

N140 = test system: N140
Summary of the method: as §1

PC49 = test system: PC49
Summary of the method: as §1

TAB113 = test system: TAB113
Summary of the method: as §1

Measured: Potency
Potency is the fitted concentration of half-maximal effect.

CNC1C(OC2C(O[C@@H]3C(O)C(O)[C@@H](N=C(N)N)C(O)C3N=C(N)N)OC(C)[C@@]2(O)CO)OC(CO)C(O)C1O (stereo partly drawn)
inactive: all assays above

COC(=O)N/N=C/C1=C[N+](=O)c2ccccc2[N+]1=O
inactive: all assays above

CN(C)CCCOC1C(C(O)CO)OC2OC(C)(C)O[C@@H]21 (stereo partly drawn)
inactive: all assays above

CNC1CC(N)[C@H](O)[C@@H](O[C@@H]2OC(CO)C3OC4(OC(C(N)CO)C(O)C(O)C4O)O[C@@H]3[C@H]2O)C1O (stereo partly drawn)
inactive: all assays above

CCC(C)C(=O)OC1CCC=C2C=CC(C)C(CCC3CC(O)CC(=O)O3)[C@@H]21 (stereo partly drawn)
not listed: TAB113
inactive: all other assays above

Nc1nc2ncc(CNc3ccc(C(=O)NC(CCC(=O)O)C(=O)O)cc3)nc2c(=O)[nH]1 (stereo not drawn)
inactive: all assays above

CCC(CCC(C)C1CCC2C3CC=C4CC(O)CC[C@@]4(C)C3CC[C@@]12C)C(C)C (stereo partly drawn)
inactive: all assays above

COC(=O)C(Cc1ccccc1)NC(=O)C(N)CC(=O)O (stereo not drawn) (H-Asp-Phe-OMe; configuration not given here)
inactive: all assays above

C/C1=C2N=C(/C=C3N=C(/C(C)=C4\[N-]C(C)(C5N=C1C(C)(CCC(=O)NCC(C)OP(=O)([O-])O[C@H]1C(O)C(n6cnc7cc(C)c(C)cc76)O[C@@H]1CO)C5CC(N)=O)C(C)(CC(N)=O)C4CCC(N)=O)C(C)(CC(N)=O)C\3CCC(N)=O)C(C)(C)C/2CCC(N)=O.[CH2-]C1OC(n2cnc3c(N)ncnc32)C(O)C1O.[Co] (stereo partly drawn)
not listed: CP211
inactive: all other assays above

NC(C(=O)O)[C@@H]1CC(Cl)=NO1 (stereo partly drawn)
active: AS120 1.78 µM | ATS189 2.82 µM | CP185 2.82 µM | CP191 2.51 µM | CP192 3.38 µM | CP211 2.69 µM | CP262 4.26 µM | CP268 1.51 µM | CP269 2.69 µM | CP305 1.51 µM | CP315 3.38 µM | CP325 2.69 µM | CP329 3.01 µM | FAB9 2.82 µM | GB4 1.2 µM | JCK 5.62 µM | N140 1.26 µM | TAB113 1 µM

NCC1CCC(N)C(O[C@@H]2C(O)[C@H](O[C@H]3OC(CO)C(O)C(N)C3O)[C@@H](N)C[C@H]2N)O1 (stereo partly drawn)
inactive: all assays above

CC1(C)SC2C(N3C(=O)C(c4ccccc4)NC3(C)C)C(=O)N2C1C(=O)O (stereo not drawn)
inactive: all assays above

C[C@]12CCC(=O)C=C1CCC1C2C(=O)C[C@]2(C)C1CC[C@]2(O)C(=O)CO (stereo partly drawn)
inactive: all assays above

C[C@]12C=CC(=O)C=C1CCC1C2C(O)C[C@]2(C)C1CC[C@]2(O)C(=O)CO (stereo partly drawn)
inactive: all assays above

CC(C)=CCC[C@](C)(O)C1CC=C(C)CC1 (stereo partly drawn)
inactive: all assays above

CC1CCC(C(C)C)C(=O)C1 (stereo not drawn)
inactive: all assays above

CC[C@@]12CCCN3CCc4c(n(c5ccccc45)[C@](O)(C(=O)OC)C1)C32 (stereo partly drawn)
inactive: all assays above

CC(C)C1CCC(C(=O)NC(Cc2ccccc2)C(=O)O)CC1 (stereo not drawn)
inactive: all assays above

CC1C2CCC3C4CC=C5CC(N(C)C)CC[C@@]5(C)C4CC[C@@]32CN1C (stereo partly drawn)
inactive: all assays above

CC(=O)O[C@@]1(C(C)=O)CCC2C3CC(C)C4=CC(=O)CC[C@@]4(C)C3CC[C@]21C (stereo partly drawn)
not listed: AS120 | ATS189 | CP185 | CP191 | N140 | TAB113
inactive: all other assays above

COc1ccc2cc1Oc1ccc(cc1)CC1c3c(cc4c(c3Oc3cc5c(cc3OC)CCN(C)C5C2)OCO4)CCN1C (stereo not drawn)
active: AS120 3.98 µM | ATS189 4.47 µM | CP185 7.94 µM | CP191 5.01 µM | CP211 12 µM | CP262 8.49 µM | CP268 13.5 µM | CP269 13.5 µM | CP305 9.53 µM | CP325 12 µM | GB4 6.75 µM | N140 3.16 µM | TAB113 7.08 µM

N[C@@H]1C(O)OC(CO)C(O)C1O (stereo partly drawn)
not listed: CP192 | CP262 | CP269 | GB4
inactive: all other assays above

CC(=O)[C@]1(O)CCC2C3C=C(Cl)C4=CC(=O)C5CC5[C@@]4(C)C3CC[C@]21C (stereo partly drawn)
inactive: all assays above
